Where “and” joins values, the source holds several entries; their conditions need not be identical. Equal entries are not always repeated. Records with an inconclusive call do not appear. More than one record can exist for a structure, and the calls need not agree. Calls of active or inactive are those of the source. Unless noted, the call rests on the fitted dose curve; in most records, active means well fitted curve in either direction with a large enough effect (not every such curve was filed as active); inconclusive means small, poorly fitted or top-dose-only effect, or another doubt; inactive means flat fitted curve, though single readings scatter.

The nature of experiment [1]: AP1 Signaling Pathway (AID 357).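 Further: ME-180 reporter cells stimulated with EGF at its EC50 level; on the % scale 0 is the no-effect control and ±100 the full control effect.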 Summed up: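 In this screen, ME-180 cells in Opti-MEM with 0.5% dialyzed FBS received EC50 EGF and compound titrations for 5 h. AP-1 reporter beta-lactamase was detected via CCF4 ratio, giving AC50 for positive and negative modulators.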
The target in experiment [2] is Cytochrome P450 1A2 (Homo sapiens) (UniProt P05177). The experiment is described as follows: p450-cyp1a2 (AID 410; calls by dose curve; further: potency means the concentration at half of the fitted maximal effect;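 on activity change, negative = inhibition: -100% = full effect of reference inhibitor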). The essentials:
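Luminescent readout of luciferin formed from Luciferin-ME by human CYP1A2; data normalized against complete inhibition by 57 uM furafylline. Enzyme 20nM, substrate 100uM at Km, 100mM KPO4 buffer, 60 min reaction at room temperature.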

A short description of experiment [3]: NFAT Signaling Pathway (AID 444).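 Further: carbachol stimulus at about its EC50 of 1 µM final; on the % scale 0 is the no-effect control and ±100 the full control effect.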 The conditions noted are these: Jurkat NFAT-bla M1, carbachol, beta-lactamase ratio, 5 h. The essentials: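 Jurkat cells carrying an NFAT-driven β-lactamase reporter and co-transfected muscarinic M1 receptor were treated with compound plus carbachol (1 uM final, an EC50 level) for 5 h at 37 °C. CCF4 loading followed for 1 h at RT; 460/530 nm ratio gave %activity.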

Experiment [4] can be described thus: Stat Signaling Pathway (AID 446).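 Further: ME-180 cervical cancer cells given 40 pM IL-6 alongside compound; SIE-controlled beta-lactamase reporter measured as 460/530 nm FRET emission ratio; on the % scale 0 is the no-effect control and ±100 the full control effect.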 Summed up: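 ME-180 cells carrying a SIE-driven beta-lactamase reporter are stimulated with 40 pM IL-6 for 5 h at 37C in the presence of compound. The 460/530 nm FRET substrate ratio is read after 2.5 h at RT. Data are normalised to 300 pM IL-6 and to 125 nM JAK inhibitor controls.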
Experiment [5] concerns the target Mitogen-activated protein kinase 10 (Mus musculus) (UniProt Q61831). The experiment is described as follows: JNK3 AlphaScreen Assay (AID 530).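 Further: kinase came from lysate of stimulated human HepG2 cells; signal reports phosphorylation of biotinylated GST-cJun 1-79 at Ser73 with 10 µM ATP; on the % scale 0 is the no-effect control and ±100 the full control effect.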 Summed up:
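Inhibitors reduce antibody binding to phosphorylated biotin-cJun, lowering AlphaScreen luminescence. Lysates from HepG2 cells pre-activated by IL-1beta plus TNF-alpha supplied JNK3; compounds were titrated.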
A general note: Alpha assays give light when donor and acceptor beads are brought close together.

In experiment [6] the target is 3',5'-cyclic-AMP phosphodiesterase 4B (Homo sapiens) (UniProt Q07343). The experiment is described as follows: qHTS Assay for Inhibitors of PDE-IV (AID 607; active means well fitted activation curve with a large enough effect in the main read-out, with a control signal flat, not every such curve was filed as active; further: % of control where 0% means no effect). The essentials:
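HEK293 ACTOne cells with CNG channel (1000/well), endogenous PDE4; membrane potential dye, compounds up to 22.9 uM final. Fluorescence Ex 535/Em 590; RO 20-1724 (100 uM final) as reference.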

Experiment [7] deals with Cytochrome P450 3A4 (Homo sapiens) (UniProt P08684). The experiment is described as follows: qHTS Assay for Activators of Cytochrome P450 3A4 (AID 885; active means well fitted curve in the direction sought with a large enough effect; an effect the other way counts as inactive or inconclusive; further: nearly all actives have a fitted effect of over 65% in size). The essentials:
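Human CYP3A4 (20 nM) with Luciferin-PPXE at 25 uM (its KM) in 200 mM KPO4; 10 min compound preincubation, then NADPH regeneration and 60 min reaction at RT. Luciferin read by luminescence; normalized to 57 uM ketoconazole full inhibition.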
(Quantitative high-throughput screening tests each substance at several concentrations.)

Experiment [8] in a line: qHTS Assay for Lipid Storage Modulators (AID 1519; calls by dose curve). The conditions noted are these: Drosophila S3 cells, BODIPY lipid droplet/cell ratio, laser cytometry, cells loaded with oleic acid. The essentials: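 Cells seeded at 5,000 per well were treated with compounds over a concentration series and loaded with oleic acid (400 uM, as added). Lipid droplet fluorescence (488 nm excitation, 500-530 nm channel) was read by laser-scanning cytometry and normalized to 20 uM Triacsin C.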

Experiment [9] has as its target Ubiquitin carboxyl-terminal hydrolase 1 (Homo sapiens) (UniProt O94782). As to the kind of experiment: Inhibitors of USP1/UAF1: Pilot qHTS (AID 504865; active means well fitted curve in the direction sought with a large enough effect; an effect the other way counts as inactive or inconclusive;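 further: rhodamine fluorescence freed from ubiquitin-rhodamine substrate followed over time; top concentration of the series differs between compounds; on the % scale 0 is the no-effect control and ±100 the full control effect; nearly all actives have a fitted effect of over 35% in size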). The essentials:
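Enzyme-free wells gave the negative control, while test wells held 1nM USP1/UAF1 preincubated with compound for 15 min at room temperature. Ub-Rho at 150nM final started the reaction, and fluorescence at 480/540 nm was recorded kinetically.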

In experiment [10] the target is Lysosomal acid glucosylceramidase (Homo sapiens) (UniProt P04062). The experiment is described as follows: Glucocerebrosidase-p2 (AID 348; in the data active means potency below about 10 µM; further: potency means the concentration at half of the fitted maximal effect). The conditions noted are these: purified GBA, blue fluorogenic substrate, 40 min. Summed up:
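Compounds titrated from 0.6 nM upwards against 0.2 nM enzyme in pH 5.9 citric acid/KH2PO4, taurocholate, tween-20; blue fluorogenic substrate 80 uM, 40 min room temperature, stopped and read Ex 365/Em 440 for AC50.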

Experiment [11] concerns the target Glucocorticoid receptor (Homo sapiens) (UniProt P04150). The experiment is described as follows: GR-EFC Redistribution (AID 451; calls by dose curve; further: potency means the concentration at half of the fitted maximal effect). The conditions noted are these: CHO-K1 GR-EFC translocation, beta-gal luminescence, 2 h. The essentials:
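CHO-K1 cells stably expressing nuclear-localized β-gal enzyme acceptor and GR fused C-terminally to the enzyme donor fragment; ligand-driven nuclear translocation restores β-gal by complementation. Compounds titrated up to 46 uM final, 2 h at 37 °C; luminescence read.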

Experiment [12] shares this target. The experiment is described as follows: GR-GFP Redistribution (AID 450;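 active means compounds whose dose series gives a full or clear partial fitted curve of increased nuclear translocation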; further: potency means the concentration at half of the fitted maximal effect). The conditions noted are these: U2OS GR-GFP nuclear translocation, laser cytometry, 2 h.
The mark [13] stands for this setting: measured here: cell count channel max response.
The mark [14] stands for this setting: measured here: lipid channel max response.

Chain of Ubiquitin carboxyl-terminal hydrolase 1 (Homo sapiens) (O94782 whole entry, looked up): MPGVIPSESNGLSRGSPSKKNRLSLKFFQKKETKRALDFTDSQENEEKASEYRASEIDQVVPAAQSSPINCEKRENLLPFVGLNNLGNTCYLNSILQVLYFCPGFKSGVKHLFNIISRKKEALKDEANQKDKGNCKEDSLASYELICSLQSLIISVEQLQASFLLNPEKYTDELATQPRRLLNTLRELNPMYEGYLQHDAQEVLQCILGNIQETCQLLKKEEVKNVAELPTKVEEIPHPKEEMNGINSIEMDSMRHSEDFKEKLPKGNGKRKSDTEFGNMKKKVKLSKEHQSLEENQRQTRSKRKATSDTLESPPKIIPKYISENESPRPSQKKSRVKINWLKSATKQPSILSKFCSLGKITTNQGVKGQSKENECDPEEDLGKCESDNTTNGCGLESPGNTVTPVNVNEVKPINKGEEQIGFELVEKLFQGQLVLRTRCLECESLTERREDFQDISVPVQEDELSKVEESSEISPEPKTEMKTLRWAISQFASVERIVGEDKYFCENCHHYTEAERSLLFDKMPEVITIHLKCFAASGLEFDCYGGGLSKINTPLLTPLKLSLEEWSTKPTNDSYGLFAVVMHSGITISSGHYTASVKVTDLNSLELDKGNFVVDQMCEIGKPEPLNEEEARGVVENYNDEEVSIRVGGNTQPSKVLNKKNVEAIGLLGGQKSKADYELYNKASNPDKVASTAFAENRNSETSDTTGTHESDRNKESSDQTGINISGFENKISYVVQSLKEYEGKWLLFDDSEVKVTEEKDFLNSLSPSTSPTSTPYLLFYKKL
Chain of Cytochrome P450 1A2 (Homo sapiens) (P05177 whole entry, looked up): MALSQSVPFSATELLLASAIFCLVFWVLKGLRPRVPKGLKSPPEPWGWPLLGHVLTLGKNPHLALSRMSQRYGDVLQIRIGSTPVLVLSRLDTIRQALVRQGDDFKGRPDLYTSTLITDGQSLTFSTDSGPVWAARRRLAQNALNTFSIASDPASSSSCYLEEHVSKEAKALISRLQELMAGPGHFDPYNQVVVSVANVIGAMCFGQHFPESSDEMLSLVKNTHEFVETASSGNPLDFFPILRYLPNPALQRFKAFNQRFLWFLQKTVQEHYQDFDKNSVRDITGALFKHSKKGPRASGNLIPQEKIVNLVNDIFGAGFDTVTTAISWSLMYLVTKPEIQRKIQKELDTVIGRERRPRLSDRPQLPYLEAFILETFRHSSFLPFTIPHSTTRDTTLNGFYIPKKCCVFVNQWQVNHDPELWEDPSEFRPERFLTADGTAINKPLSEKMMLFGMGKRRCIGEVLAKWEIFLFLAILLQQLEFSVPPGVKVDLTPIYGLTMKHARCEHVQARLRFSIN
Chain of 3',5'-cyclic-AMP phosphodiesterase 4B (Homo sapiens) (Q07343 whole entry, looked up): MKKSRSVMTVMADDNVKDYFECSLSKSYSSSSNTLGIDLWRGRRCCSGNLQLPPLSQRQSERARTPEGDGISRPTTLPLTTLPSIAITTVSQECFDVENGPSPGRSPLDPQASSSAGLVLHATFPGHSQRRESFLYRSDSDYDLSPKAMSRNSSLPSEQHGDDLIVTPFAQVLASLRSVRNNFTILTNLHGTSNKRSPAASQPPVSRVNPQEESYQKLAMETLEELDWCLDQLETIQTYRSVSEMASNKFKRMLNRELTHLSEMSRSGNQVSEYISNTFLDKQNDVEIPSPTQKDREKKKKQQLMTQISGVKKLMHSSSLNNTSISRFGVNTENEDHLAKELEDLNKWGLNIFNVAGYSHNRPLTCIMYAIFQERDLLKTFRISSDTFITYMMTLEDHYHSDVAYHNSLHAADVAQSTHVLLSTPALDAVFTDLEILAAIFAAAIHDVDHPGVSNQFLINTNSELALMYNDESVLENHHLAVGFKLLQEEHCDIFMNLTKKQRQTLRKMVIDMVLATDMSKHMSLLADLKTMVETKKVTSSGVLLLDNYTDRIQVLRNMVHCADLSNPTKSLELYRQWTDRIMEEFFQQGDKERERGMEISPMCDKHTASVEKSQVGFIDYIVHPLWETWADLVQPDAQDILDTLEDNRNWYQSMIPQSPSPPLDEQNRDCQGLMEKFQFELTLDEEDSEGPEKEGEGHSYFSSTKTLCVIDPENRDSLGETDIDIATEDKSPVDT
Chain of Glucocorticoid receptor (Homo sapiens) (P04150 whole entry, looked up, the tested form may be a part): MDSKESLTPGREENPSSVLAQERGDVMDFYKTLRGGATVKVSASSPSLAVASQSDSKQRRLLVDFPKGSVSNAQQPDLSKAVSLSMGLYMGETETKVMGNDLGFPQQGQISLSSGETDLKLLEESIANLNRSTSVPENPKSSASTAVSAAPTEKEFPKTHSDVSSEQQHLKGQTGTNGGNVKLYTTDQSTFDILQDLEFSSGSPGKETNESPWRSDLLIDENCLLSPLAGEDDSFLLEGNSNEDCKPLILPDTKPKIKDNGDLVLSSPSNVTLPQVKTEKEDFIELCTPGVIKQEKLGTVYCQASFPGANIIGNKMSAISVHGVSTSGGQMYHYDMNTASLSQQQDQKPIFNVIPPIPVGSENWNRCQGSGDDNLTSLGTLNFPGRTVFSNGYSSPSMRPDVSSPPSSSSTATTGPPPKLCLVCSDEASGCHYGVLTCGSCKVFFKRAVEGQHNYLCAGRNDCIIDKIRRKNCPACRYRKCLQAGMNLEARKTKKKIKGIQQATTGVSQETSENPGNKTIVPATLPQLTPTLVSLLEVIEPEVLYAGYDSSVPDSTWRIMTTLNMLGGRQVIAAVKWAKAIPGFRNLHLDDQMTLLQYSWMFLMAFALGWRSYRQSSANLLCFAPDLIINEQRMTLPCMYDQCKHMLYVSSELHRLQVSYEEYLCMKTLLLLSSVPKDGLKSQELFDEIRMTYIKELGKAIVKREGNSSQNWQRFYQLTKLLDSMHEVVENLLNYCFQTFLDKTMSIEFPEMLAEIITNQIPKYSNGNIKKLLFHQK
Chain of Cytochrome P450 3A4 (Homo sapiens) (P08684 whole entry, looked up): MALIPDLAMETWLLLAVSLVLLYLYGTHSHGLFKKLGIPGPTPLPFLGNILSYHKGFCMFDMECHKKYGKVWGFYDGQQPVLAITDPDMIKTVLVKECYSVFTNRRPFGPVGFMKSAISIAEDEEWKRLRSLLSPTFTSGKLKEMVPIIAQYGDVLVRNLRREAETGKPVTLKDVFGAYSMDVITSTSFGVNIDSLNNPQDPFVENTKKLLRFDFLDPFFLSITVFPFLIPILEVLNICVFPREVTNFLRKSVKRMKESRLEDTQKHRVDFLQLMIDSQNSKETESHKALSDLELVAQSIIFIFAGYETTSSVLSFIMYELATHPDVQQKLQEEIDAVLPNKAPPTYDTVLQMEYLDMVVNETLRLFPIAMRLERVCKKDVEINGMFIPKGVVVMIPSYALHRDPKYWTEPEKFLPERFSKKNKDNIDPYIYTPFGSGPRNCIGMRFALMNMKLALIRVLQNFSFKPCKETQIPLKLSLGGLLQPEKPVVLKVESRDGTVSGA
Chain of Lysosomal acid glucosylceramidase (Homo sapiens) (P04062 whole entry, looked up): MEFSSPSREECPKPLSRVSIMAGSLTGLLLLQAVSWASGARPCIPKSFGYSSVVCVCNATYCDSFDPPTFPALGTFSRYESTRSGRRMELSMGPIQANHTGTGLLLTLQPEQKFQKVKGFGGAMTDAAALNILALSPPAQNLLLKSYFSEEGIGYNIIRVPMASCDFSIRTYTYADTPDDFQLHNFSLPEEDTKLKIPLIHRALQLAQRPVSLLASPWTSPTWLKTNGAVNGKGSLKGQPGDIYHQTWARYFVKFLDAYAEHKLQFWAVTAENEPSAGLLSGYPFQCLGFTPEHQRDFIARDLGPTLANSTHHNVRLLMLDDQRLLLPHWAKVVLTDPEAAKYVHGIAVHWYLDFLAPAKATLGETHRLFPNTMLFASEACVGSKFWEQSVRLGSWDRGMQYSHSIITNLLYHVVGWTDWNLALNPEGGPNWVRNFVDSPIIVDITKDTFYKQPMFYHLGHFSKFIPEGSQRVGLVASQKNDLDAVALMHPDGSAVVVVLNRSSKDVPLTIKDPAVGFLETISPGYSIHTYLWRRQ

In the case of `COc1ccc2c(c1OC)C(=O)O[C@H]2[C@H]1c2cc3c(cc2CCN1C)OCO3`, the outcome in [1], in [4] and in [5] was inactive. Moreover, the Potency in experiment [2] was 25.1 µM (active) and inactive and 31.6 µM (active). Also, the activity change, negative = inhibition in experiment [3] (at 17.2 µM (top of the series)) is -1.79% (inactive); in experiment [3] (at 38 µM (top of the series)), 9.14% (inactive); in experiment [8] (at 25.7 µM (top of the series)), 3% (inactive). For the same compound, the Potency result in experiment [6], in [7] and in experiment [9] was “inactive” throughout. The max response was -6.69% in experiment [8] (setting [13]) and -2.42% in [8] (setting [14]).

As to `O=C(Oc1ccccc1)N1CCC2(CCCN(C(c3ccccc3)c3ccccc3)C2)CC1`, the Potency in experiment [10] is > 11.4 µM (inactive); in experiment [11] it was > 46 µM (inactive). Besides, the compound was called inactive in [5]. Moreover, the Potency entry in experiment [6] was “inactive”. In experiment [8] (at 57.5 µM (top of the series)), the activity change, negative = inhibition was 6.26% (inactive). The max response was 7.72% in experiment [8] (setting [13]) and 16.7% in experiment [8] (setting [14]).

With `COc1cc2c3cc1Oc1cc(ccc1O)C[C@@H]1c4c(cc(OC)c(O)c4Oc4cccc(c4)C[C@H]3N(C)CC2)CC[N+]1(C)C`, the outcome in [1], in experiment [4] and in experiment [5] was inactive. Further, the Potency result in experiment [2], in experiment [6] and in experiment [9] was “inactive” in each case. In addition, the activity change, negative = inhibition is -7.53% (inactive) in experiment [3] (at 17.2 µM (top of the series)) and 0.776% (inactive) in [8] (at 25.7 µM (top of the series)). Also, the Potency in [12] and in [11] was > 20.6 µM (inactive) throughout. Moreover, the max response came out at 15.7% in [8] (setting [13]) and 13.7% in experiment [8] (setting [14]).

On to `CC(C)[C@@]1(NC(=O)[C@@H]2C[C@H]3c4cccc5[nH]cc(c45)C[C@@H]3N(C)C2)O[C@]2(O)[C@H]3CCCN3C(=O)CN2C1=O`, for which the outcome in [1], in experiment [4] and in experiment [5] was inactive. Moreover, the Potency result in experiment [2], in [6] and in [9] was “inactive” in each case. Also, the activity change, negative = inhibition is -1.94% (inactive) in experiment [3] (at 17.2 µM (top of the series)) and 1.9% (inactive) in [8] (at 25.7 µM (top of the series)). Besides, the Potency in [12] and in experiment [11] was > 20.6 µM (inactive) throughout. The max response amounted to 8.08% in [8] (setting [13]) and 10.3% in experiment [8] (setting [14]).

The record behind these values is PubChem BioAssay (NCATS).
